# Data as given in article PMC6919601, “Identification of Plasmodium dipeptidyl aminopeptidase allosteric inhibitors by high throughput screening” (PLoS ONE, 2019).
# Among all 110,000 compounds or so, about 230 (0.21%) showed an effect of 50% or more. Many of the other results were omitted from the sample, so strong results are more common in it than they were.
# Biological target: DPAP1 (Plasmodium falciparum, UniProt Q8IIJ9)
# Assay: primary screen, percent inhibition; read by cleavage of a fluorogenic dipeptide substrate; higher = more effect of the substance
# Design: species or system P. falciparum D10 trophozoite lysates; single well
# 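Further: 30 min substrate incubation versus DMSO and 10 µM JCP410 controls.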
# Chain of DPAP1 (Q8IIJ9 whole entry, looked up): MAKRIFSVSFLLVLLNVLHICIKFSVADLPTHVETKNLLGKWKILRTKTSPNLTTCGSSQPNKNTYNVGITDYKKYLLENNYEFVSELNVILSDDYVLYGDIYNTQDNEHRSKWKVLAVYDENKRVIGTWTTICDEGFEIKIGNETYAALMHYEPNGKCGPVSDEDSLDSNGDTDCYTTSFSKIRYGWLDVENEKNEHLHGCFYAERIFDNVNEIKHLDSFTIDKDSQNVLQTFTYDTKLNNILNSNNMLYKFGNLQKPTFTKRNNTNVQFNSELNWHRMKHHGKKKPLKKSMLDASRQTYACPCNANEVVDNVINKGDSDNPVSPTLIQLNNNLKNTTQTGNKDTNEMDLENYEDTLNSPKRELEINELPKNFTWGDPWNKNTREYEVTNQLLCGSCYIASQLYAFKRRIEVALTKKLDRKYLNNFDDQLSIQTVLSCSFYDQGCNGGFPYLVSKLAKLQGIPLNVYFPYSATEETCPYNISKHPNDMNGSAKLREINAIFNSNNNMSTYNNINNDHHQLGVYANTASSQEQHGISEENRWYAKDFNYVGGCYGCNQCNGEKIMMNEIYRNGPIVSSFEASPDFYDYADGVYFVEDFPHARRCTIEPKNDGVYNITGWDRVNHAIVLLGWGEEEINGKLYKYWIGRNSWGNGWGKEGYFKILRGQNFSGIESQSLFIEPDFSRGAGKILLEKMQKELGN
row,Structure (SMILES),% Inhibition @ 10 uM [%]
1,O=C(c1cccs1)c1conc1C(=O)c1ccc(Br)cc1,93.8
2,Cc1ccccc1N1C(=O)/C(=C\c2c(C)[nH]c3ccccc23)C(=O)NC1=S,4.15
3,N=C1S/C(=C\c2ccco2)C(=O)N1c1nccs1,-3.74
4,COc1ccc(OC)c(-n2cc(-c3ccccc3)nc2SC)c1,4.49
5,CSC1=C(C#N)C2(CCCCC2)C(C#N)C(=O)N1 (stereo not drawn),-0.736
6,O=C1C(Nc2cccc(Br)c2)=C(N2CCCCC2)C(=O)c2ccccc21,1.84
7,Cc1cc(C)c2oc(C(=O)Nc3nnc(CC(C)C)s3)cc(=O)c2c1,3.51
8,CCS(=O)(=O)c1nc(S(=O)(=O)c2ccc(C)cc2)c(NCCc2ccccc2)s1,-5.89
9,COc1ccc(-c2noc(CCC(=O)NCc3ccc(F)cc3Cl)n2)cc1,60.3
10,N#CC1=C2SCN(Cc3ccccc3)CN2C(=O)CC1c1cccc2ccccc12 (stereo not drawn),51.5
11,c1ccc(CN2CCn3c4c(c5ccccc53)CCCC42)cc1 (stereo not drawn),-1.25
12,COc1ccc(N2CCN(C(=O)CN(C)S(=O)(=O)c3ccc(C)cc3)CC2)cc1,-5.35
13,CCOC(=O)C1=CN(C)C=C(C(=O)OCC)C1c1ccc(C(C)C)cc1,-1.48
14,COc1ccc(CNC(=O)Cn2ncn3cccc3c2=O)cc1,-5.15
15,Cc1ccc(NC(=O)C(Cc2ccc([N+](=O)[O-])cc2)N2C(=O)c3ccccc3C2=O)cc1[N+](=O)[O-] (stereo not drawn),-2.47
16,CCS(=O)(=O)N1CCC(C(=O)NCc2ccc(F)cc2Cl)CC1,-6.75
17,O=C(O)CCS(=O)(=O)Cc1ccccc1F,1.27
18,COc1ccc2nc(C)n3c4ccccc4c(NC(C)=O)c3c2c1,2.4
19,COc1ccc2cc3cc(C(=O)N(C)Cc4ccccc4)sc3nc2c1,0.402
20,COc1ccc(CN2CSC3=C(C#N)C(c4cccs4)CC(=O)N3C2)cc1 (stereo not drawn),50.8
21,Cc1ccc(CNC(=O)c2cc3c(s2)-c2ccccc2S(=O)(=O)C3)cc1,-0.72
22,CCCCCc1nc(N)c(C#N)c(-c2ccccc2)c1CCCC,-5.9
23,Cc1ccc(C2C(C#N)=C(N)SC(N)=C2C#N)s1,55.8
24,CCSC1=NSC2=NC(=O)/C(=C\c3c(C)[nH]c4ccccc34)C(=N)N12,4.79
25,Cn1cc(CC(=O)NCc2ccc(F)cc2)c2ccccc21,-4.76
26,COc1ccc2cc3cc(C(=O)NCCN4CCc5ccccc5C4)sc3nc2c1,4.61
27,O=C(NCc1ccc2c(c1)OCO2)c1cc(-c2ccccc2F)no1,-2.07
